Structures are written as SMILES. Entries with a potency or affinity are not part of this list. Calls of active or inactive are those of the source.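 Rule for the calls: active = compound slowing PglD reaction, half-maximal concentration at most twice top tested dose, in every test run; inconclusive = test runs disagree, or weak flat or poorly fitted curves; inactive = the rest.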

In the assay the target is PglD acetyltransferase (Campylobacter jejuni) (UniProt O86157). In words: inhibition of C. jejuni PglD N-acetyltransferase – biochemical, DTNB absorbance, cherry-picked samples, set 2, dose response (AID 624257). The note with it: Purified PglD, DTNB absorbance 412 nm, CoA release; series mostly up to 19.5 µM; activity change, negative = inhibition: at the top concentration.
Chain of PglD acetyltransferase (Campylobacter jejuni) (O86157 1-203): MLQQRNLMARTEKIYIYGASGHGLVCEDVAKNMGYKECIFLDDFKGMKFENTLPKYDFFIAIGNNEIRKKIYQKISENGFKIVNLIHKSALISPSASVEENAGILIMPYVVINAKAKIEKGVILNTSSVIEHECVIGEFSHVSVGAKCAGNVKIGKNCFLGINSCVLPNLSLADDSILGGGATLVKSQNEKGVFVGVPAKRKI
Take `C=CC1=C(C(=O)O)N2C(=O)[C@@H](NC(=O)/C(=N/OCC(=O)O)c3csc(N)n3)[C@H]2SC1`: the “activity change, negative = inhibition” value was -21.8% (inactive).
For `CCn1c(SCc2nc3sc(C(=O)O)c(C)c3c(=O)[nH]2)nc2ccccc21` the value was -38.5% (inactive); for `CCc1ccc(N=C2NC(=O)/C(=C/c3cc(Br)c(OCC(=O)O)c(OC)c3)S2)cc1`, -7.94% (inactive).

Source of the values: PubChem BioAssay AID624257 (Broad Institute, 2012).
